The values below come from PubChem BioAssay (Tox21).

Results filed as inconclusive are left out. Active and inactive are the calls of the source. Calls follow the shape of the dose curve; as a rule, active = well fitted activation curve with a large enough effect in the signal ratio in the repeat runs (not every such curve was filed as active); inconclusive = weak or mixed curves, or effect the other way; inactive = flat fitted curve, though single readings scatter; the % refers to the signal ratio.
% is scaled to controls: 0 for no effect and ±100 for the full control effect.

The experiment in a line: qHTS assay to identify small molecule agonists of the endoplasmic reticulum stress response signaling pathway (AID 1159516). Particulars: ESRE-bla HeLa, ER stress beta-lactamase reporter, 5 h; series mostly up to 61 µM; activation: at the top concentration. The source says:
National Center for Advancing Translational Sciences [NCATS]
NIH Chemical Genomics Center [NCGC]
U.S. Environmental Protection Agency [EPA]
National Institutes of Environmental Health Sciences [NIEHS]
National Toxicology Program [NTP]
U.S. Food and Drug Administration [FDA]
Endoplasmic Reticulum (ER) plays an important role in cellular signaling, protein folding/maturation, stress response, lipid biosynthesis, calcium storage and release etc. Under stress conditions, proteins in ER misfold or unfold, and leading to the expression of ER stress responsive genes. ER stress has been associated with a variety of pathophysiological conditions such as cancer, inflammation, neurodegenerative diseases, diabetes, ischemic heart disease etc. To identify the compounds that induce ER stress response, an ER stress reporter cell line, CellSensor ESRE-bla HeLa (Life Technologies, Carlsbad, CA) containing a beta-lactamase reporter gene under control of the Endoplasmic reticulum Stress Response Element (ESRE) was used to screen Tox21 10K compound library.
Tox21 Assay Protocol Summary:
ESRE-bla HeLa cells were dispensed at 1,500 cells/6 uL of assay medium per well into black wall/clear-bottom 1536-well plates using a Multidrop Combi (ThermoFisher Scientific, Waltham, MA) dispenser. After the assay plates were incubated at 37 C and 5% CO2 for an overnight, 23 nL of compounds dissolved in DMSO, positive controls or DMSO only was transferred to the assay plate by a Pintool station (Kalypsys, San Diego, CA). The assay plates were incubated at 37 C and 5% CO2 for 5 hr. One uL of LiveBLAzer B/G FRET substrate (Life Technologies) was added using a Flying Reagent Dispenser (Aurora Discovery, San Diego, CA) and the plates were incubated at room temperature for 2 hr. Fluorescence intensity (405 nm excitation, 460 nm and 530 nm emissions) was measured using an Envision plate reader (PerkinElmer, Shelton, CT).
For orientation: Quantitative high-throughput screening tests each substance at several concentrations.
In the case of `COc1ccc(O)cc1`, the compound was classed as inactive.
Still for that read-out and setting: the same measure for `CCCCOCCOCCSC#N`: “inactive”; for `NC(=O)c1ccc([N+](=O)[O-])cc1Cl`: “inactive”.
Same read-out and setting: the result for `CC(C)=CCC/C(C)=C/CO` reads “inactive”.
The same measure, in the same setting: the same measure for `C[C@]12C[C@H](O)[C@H]3[C@@H](CCC4=CC(=O)CC[C@@]43C)[C@@H]1CC[C@@H]2C(=O)CO`: “inactive”.
As to `CCCCCCCCCCCCCC(=O)OC(C)C`, the outcome was inactive.
Still for that read-out and setting: the same measure for `Cc1ccc(O)c(-n2nc3ccccc3n2)c1`: “inactive”; for `N[C@@H](Cc1c[nH]c2ccccc12)C(=O)O`: “inactive”; for `Cc1cccc(Nc2cc(Cl)nc(SCC(=O)O)n2)c1C`: “inactive”.
Same read-out and setting: the result for `Cc1c(N(C)CS(=O)(=O)O)c(=O)n(-c2ccccc2)n1C` reads “inactive”; that for `CC1(C)O[C@@H]2[C@@H](CO[C@@]3(COS(N)(=O)=O)OC(C)(C)O[C@@H]23)O1`, “inactive”.
With `C#C[C@]1(O)CC[C@H]2[C@@H]3CCC4=CC(=O)CC[C@@H]4[C@H]3CC[C@@]21CC`, the call was inactive.
On to `CC(=O)/C=C/C1=C(C)CCCC1(C)C`, for which the compound was called inactive.
Still for that read-out and setting: the result for `CN/C(=C\[N+](=O)[O-])NCCSCc1ccc(CN(C)C)o1` reads “inactive”; that for `COC1=CC(=O)C[C@@H](C)[C@]12Oc1c(Cl)c(OC)cc(OC)c1C2=O`, “inactive”; that for `COc1cc(C=O)ccc1O`, “inactive”.
On the same count and under the same terms, the result for `CCCCOCCOCCOC(C)=O` reads “inactive”; that for `Cc1c(N(C)C)c(=O)n(-c2ccccc2)n1C`, “inactive”; that for `CC1=NN(c2ccccc2)C(=O)C1`, “inactive”.
On the same count and under the same terms, the result for `CCOCCO` reads “inactive”.
On to `CC1=C(/C=C/C(C)=C/C=C/C(C)=C/C(=O)O)C(C)(C)CCC1`, for which the “activation” value is -5.97% (inactive).
As for `CCN1CCCC1=O`, the call was inactive.
For the compound `O=C(O)Cc1cccc2ccccc12`, the result was inactive.
On the same count and under the same terms, the same measure for `COCC(C)N` (stereo not given): “inactive”; for `N[C@@H](Cc1c[nH]c2ccc(O)cc12)C(=O)O`: “inactive”.
On the same count and under the same terms, the result for `C=CC(=O)NC(C)(C)CS(=O)(=O)O` reads “inactive”; that for `CCCCCCCCOc1ccc(C(=O)c2ccccc2)c(O)c1`, “inactive”; that for `CN(C)C=O`, “inactive”.
The same measure, in the same setting: the result for `CCOC(=O)C(C)(C)Oc1ccc(Cl)cc1` reads “inactive”.
Take `O=C(O)CN(CC(=O)O)CC(=O)O`: the outcome was inactive.
Still for that read-out and setting: the same measure for `NCCNc1cccc2ccccc12`: “inactive”.
On the same count and under the same terms, the result for `CC(=O)OC/C=C(C)/C=C/C=C(C)/C=C/C1=C(C)CCCC1(C)C` reads “inactive”; that for `C1CNCCN1`, “inactive”.
On the same count and under the same terms, the result for `CCN(CC)CCOC(=O)c1ccc(N)cc1` reads “inactive”; that for `COc1cc(O)c(C(=O)c2ccccc2)cc1S(=O)(=O)O`, “inactive”; that for `CC(=O)c1ccc(S(=O)(=O)NC(=O)NC2CCCCC2)cc1`, “inactive”.
For `C/C=C/c1ccc(O)c(OC)c1`, the result was inactive.
On the same count and under the same terms, the result for `C=C(C)OC(C)=O` reads “inactive”; that for `NC(=O)NO`, “inactive”.
The same measure, in the same setting: the same measure for `O=C1CCCCCN1`: “inactive”.
